Experimental data from PMC7862700, “An all-to-all approach to the identification of sequence-specific readers for epigenetic DNA modifications on cytosine”.

Experiments:
Assay in all cases: DAPPL (digital affinity profiling via proximity ligation, sequencing); 10 mM Tris-HCl pH 7.5, 50 mM NaCl, 1 mM DTT, 4% glycerol, room temperature, 30 min; GST-TFs on glutathione beads, 16-mer random dsDNA library, 0.1% formaldehyde crosslink after washing; high values mean tight binding
[1] = molecular target: T1, FLI1 (Homo sapiens, UniProt Q01543 1-452); details: protein: recombinant; tags: N-terminal GST; dsDNA, one strand shown
T1 sequence: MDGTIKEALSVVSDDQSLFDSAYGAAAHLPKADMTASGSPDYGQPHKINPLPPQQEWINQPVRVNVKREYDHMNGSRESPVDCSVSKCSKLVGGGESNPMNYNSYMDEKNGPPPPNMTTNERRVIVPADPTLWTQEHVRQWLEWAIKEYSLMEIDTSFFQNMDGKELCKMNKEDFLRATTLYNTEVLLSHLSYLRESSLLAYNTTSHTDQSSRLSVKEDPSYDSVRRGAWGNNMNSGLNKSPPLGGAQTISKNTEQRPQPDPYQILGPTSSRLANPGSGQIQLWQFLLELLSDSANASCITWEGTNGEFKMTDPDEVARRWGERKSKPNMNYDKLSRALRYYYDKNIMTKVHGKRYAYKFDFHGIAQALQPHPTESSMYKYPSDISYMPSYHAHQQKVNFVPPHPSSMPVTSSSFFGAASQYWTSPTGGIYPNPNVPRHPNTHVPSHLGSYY
Summary of the method: (§1)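 After expression in yeast as GST fusions, human transcription factors were bound to glutathione beads, DNA-barcoded and mixed with a tag-only sample. The pools were incubated with 200 nmole of a 16-mer random double-stranded DNA library in Tris/NaCl/DTT/glycerol buffer (30 min, room temperature), washed and crosslinked with 0.1% formaldehyde. Proximity ligation with BsaI/T4 ligase ran for 1 h at 37 °C, before PCR amplification and sequencing on an Illumina NextSeq500. Binding signal is a hexamer's read frequency for a factor divided by its frequency for the tag-only sample.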

[2] = molecular target: T2, ELK1 (Homo sapiens, UniProt P19419 1-428); details: protein: recombinant; tags: N-terminal GST; dsDNA, one strand shown
T2 sequence: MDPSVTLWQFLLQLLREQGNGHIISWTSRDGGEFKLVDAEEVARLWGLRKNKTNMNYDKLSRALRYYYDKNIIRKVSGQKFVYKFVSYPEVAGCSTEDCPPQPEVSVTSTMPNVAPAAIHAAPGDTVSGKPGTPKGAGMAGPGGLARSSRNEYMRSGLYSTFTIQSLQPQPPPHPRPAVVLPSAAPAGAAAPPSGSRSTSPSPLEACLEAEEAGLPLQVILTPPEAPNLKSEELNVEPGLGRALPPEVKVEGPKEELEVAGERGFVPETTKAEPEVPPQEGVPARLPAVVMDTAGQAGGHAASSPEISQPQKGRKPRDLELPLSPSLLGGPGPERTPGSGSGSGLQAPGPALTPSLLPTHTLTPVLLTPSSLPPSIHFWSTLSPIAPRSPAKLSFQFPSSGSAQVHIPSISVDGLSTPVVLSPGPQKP
Summary of the method: as §1

[3] = molecular target: T3, GABPA (Homo sapiens, UniProt Q06546 1-454); details: protein: recombinant; tags: N-terminal GST; dsDNA, one strand shown
T3 sequence: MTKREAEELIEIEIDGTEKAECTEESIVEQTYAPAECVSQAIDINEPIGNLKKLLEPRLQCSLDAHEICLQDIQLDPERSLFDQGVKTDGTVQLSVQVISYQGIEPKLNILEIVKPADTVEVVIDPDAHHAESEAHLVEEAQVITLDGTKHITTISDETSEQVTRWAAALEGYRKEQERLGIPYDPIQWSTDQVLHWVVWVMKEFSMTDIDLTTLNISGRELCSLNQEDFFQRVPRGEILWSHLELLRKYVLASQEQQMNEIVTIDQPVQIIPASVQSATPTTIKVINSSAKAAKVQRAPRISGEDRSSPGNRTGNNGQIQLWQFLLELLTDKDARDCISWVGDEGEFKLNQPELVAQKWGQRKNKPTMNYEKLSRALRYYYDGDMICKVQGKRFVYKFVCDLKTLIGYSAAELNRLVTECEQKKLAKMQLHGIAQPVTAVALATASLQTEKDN
Summary of the method: as §1

[4] = molecular target: T4, ERG (Homo sapiens, UniProt P11308 1-479); details: protein: recombinant; tags: N-terminal GST; dsDNA, one strand shown
T4 sequence: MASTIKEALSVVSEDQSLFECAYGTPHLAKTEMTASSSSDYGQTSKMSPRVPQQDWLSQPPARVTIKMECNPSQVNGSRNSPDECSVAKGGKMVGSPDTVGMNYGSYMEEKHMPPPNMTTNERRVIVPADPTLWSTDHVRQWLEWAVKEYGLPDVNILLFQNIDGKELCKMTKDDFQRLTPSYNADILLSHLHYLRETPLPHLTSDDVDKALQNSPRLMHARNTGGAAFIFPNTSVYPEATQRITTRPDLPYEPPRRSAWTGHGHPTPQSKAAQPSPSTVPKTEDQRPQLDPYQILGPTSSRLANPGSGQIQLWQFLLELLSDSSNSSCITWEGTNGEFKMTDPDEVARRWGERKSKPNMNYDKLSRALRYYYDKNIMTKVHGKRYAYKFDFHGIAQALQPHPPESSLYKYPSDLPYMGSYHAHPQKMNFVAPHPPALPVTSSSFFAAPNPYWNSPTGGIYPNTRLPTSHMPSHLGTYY
Summary of the method: as §1

[5] = molecular target: ELF1 (Homo sapiens, UniProt P32519 1-619); details: protein: recombinant; tags: N-terminal GST; dsDNA, one strand shown
Summary of the method: as §1

[6] = molecular target: T5, EHF (Homo sapiens, UniProt Q9NZC4 1-300); details: protein: recombinant; tags: N-terminal GST; dsDNA, one strand shown
T5 sequence: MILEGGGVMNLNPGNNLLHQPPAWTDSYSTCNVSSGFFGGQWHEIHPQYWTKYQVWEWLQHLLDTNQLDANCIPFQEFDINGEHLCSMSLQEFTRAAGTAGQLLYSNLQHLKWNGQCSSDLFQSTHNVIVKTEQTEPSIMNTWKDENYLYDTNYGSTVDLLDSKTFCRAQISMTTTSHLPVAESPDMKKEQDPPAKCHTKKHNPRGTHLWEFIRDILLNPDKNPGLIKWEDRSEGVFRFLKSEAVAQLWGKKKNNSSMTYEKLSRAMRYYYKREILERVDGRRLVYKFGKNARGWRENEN
Summary of the method: as §1

[7] = molecular target: SPI1 (Homo sapiens, UniProt P17947 1-270); details: protein: recombinant; tags: N-terminal GST; dsDNA, one strand shown
Summary of the method: as §1

[8] = molecular target: SPIB (Homo sapiens, UniProt Q01892 1-262); details: protein: recombinant; tags: N-terminal GST; dsDNA, one strand shown
Summary of the method: as §1

[9] = molecular target: T6, ELK3 (Homo sapiens, UniProt P41970 1-407); details: protein: recombinant; tags: N-terminal GST; dsDNA, one strand shown
T6 sequence: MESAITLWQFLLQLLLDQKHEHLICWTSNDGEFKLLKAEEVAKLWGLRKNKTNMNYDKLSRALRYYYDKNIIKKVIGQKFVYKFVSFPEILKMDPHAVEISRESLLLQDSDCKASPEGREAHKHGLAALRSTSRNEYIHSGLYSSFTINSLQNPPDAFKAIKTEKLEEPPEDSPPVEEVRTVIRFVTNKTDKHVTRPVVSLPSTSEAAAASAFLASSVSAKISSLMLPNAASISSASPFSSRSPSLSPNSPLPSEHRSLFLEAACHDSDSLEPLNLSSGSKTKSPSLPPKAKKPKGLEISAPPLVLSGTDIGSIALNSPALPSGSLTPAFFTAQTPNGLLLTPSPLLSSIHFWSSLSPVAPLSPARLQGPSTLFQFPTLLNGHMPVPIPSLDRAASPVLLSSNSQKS
Summary of the method: as §1

[10] = molecular target: T7, FEV (Homo sapiens, UniProt Q99581 1-238); details: protein: recombinant; tags: N-terminal GST; dsDNA, one strand shown
T7 sequence: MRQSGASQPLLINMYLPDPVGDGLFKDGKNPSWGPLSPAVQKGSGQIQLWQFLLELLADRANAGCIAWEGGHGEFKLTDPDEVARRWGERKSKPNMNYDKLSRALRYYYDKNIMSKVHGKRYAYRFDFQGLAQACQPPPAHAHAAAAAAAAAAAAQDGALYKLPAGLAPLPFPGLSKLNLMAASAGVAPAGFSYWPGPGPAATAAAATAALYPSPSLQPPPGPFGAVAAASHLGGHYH
Summary of the method: as §1

[11] = molecular target: ETV5 (Homo sapiens, UniProt P41161 1-510); details: protein: recombinant; tags: N-terminal GST; dsDNA, one strand shown
Summary of the method: as §1

[12] = molecular target: HSF1 (Homo sapiens, UniProt Q00613 1-529); details: protein: recombinant; tags: N-terminal GST; chain copies: 3; dsDNA, one strand shown
Summary of the method: as §1

[13] = molecular target: T8, SPIC (Homo sapiens, UniProt Q8N5J4 1-248); details: protein: recombinant; tags: N-terminal GST; dsDNA, one strand shown
T8 sequence: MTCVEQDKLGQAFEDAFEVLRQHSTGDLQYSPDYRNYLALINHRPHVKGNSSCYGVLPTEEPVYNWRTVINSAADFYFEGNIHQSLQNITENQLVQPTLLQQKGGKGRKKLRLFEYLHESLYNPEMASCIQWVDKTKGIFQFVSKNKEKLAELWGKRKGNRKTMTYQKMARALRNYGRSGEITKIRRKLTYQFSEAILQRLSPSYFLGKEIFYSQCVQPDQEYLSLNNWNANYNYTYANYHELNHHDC
Summary of the method: as §1

[14] = molecular target: ELF4 (Homo sapiens, UniProt Q99607 1-663); details: protein: recombinant; tags: N-terminal GST; dsDNA, one strand shown
Summary of the method: as §1

[15] = molecular target: T9, ELK4 (Homo sapiens, UniProt P28324-2 1-405); details: protein: recombinant; tags: N-terminal GST; dsDNA, one strand shown
T9 sequence: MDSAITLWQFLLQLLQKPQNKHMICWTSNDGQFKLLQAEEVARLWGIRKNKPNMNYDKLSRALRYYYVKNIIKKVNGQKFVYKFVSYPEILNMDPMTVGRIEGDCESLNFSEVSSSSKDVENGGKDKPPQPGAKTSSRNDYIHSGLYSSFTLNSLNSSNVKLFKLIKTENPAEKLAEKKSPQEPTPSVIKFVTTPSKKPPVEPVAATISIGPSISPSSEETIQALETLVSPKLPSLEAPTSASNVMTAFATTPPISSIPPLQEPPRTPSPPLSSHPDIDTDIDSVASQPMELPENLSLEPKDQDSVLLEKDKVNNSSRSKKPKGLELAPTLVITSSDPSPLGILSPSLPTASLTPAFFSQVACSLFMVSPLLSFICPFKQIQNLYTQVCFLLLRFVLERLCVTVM
Summary of the method: as §1

[16] = molecular target: T10, ETV2 (Homo sapiens, UniProt O00321 1-342); details: protein: recombinant; tags: N-terminal GST; dsDNA, one strand shown
T10 sequence: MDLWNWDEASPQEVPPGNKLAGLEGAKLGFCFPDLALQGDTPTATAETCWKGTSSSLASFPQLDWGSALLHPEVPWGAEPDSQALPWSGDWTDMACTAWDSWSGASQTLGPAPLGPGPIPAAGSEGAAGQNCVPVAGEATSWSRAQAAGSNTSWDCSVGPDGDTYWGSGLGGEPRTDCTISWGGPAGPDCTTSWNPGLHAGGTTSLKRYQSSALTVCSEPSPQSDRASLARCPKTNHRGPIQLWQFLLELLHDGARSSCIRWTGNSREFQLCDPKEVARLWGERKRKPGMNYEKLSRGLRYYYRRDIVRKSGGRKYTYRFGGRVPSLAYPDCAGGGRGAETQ
Summary of the method: as §1

[17] = molecular target: T11, ELF3 (Homo sapiens, UniProt P78545 1-371); details: protein: recombinant; tags: N-terminal GST; dsDNA, one strand shown
T11 sequence: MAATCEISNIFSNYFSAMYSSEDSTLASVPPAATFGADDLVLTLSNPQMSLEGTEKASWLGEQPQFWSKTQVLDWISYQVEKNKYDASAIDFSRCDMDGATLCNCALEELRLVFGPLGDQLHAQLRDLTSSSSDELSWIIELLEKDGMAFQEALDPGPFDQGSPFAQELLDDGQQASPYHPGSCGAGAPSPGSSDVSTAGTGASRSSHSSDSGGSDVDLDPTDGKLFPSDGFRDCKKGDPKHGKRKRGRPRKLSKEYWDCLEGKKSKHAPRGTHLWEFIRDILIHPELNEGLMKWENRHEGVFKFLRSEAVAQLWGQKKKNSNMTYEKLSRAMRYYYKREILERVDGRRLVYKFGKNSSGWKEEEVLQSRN
Summary of the method: as §1

[18] = molecular target: CRX (Homo sapiens, UniProt O43186 1-299); details: protein: recombinant; tags: N-terminal GST; dsDNA, one strand shown
Summary of the method: as §1

[19] = molecular target: ETV1 (Homo sapiens, UniProt P50549 1-477); details: protein: recombinant; tags: N-terminal GST; dsDNA, one strand shown
Summary of the method: as §1

ELF4, sequence (Q99607 whole entry): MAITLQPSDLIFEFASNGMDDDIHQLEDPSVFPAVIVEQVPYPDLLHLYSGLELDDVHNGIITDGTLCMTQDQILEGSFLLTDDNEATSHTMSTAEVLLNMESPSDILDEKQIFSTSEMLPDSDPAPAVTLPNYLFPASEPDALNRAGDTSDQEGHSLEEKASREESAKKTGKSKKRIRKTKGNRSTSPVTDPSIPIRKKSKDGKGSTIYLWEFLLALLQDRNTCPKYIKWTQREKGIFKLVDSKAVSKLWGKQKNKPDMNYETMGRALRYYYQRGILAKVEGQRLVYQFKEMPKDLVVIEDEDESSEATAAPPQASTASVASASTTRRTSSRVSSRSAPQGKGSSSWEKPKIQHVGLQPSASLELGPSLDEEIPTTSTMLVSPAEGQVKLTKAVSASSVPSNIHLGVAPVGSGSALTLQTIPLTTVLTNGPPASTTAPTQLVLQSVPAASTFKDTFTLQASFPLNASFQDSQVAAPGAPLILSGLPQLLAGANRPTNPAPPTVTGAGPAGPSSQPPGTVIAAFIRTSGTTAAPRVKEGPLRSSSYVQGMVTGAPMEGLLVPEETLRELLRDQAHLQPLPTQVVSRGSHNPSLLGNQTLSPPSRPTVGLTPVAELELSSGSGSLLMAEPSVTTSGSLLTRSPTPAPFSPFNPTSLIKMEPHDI
SPIB, sequence (Q01892 whole entry): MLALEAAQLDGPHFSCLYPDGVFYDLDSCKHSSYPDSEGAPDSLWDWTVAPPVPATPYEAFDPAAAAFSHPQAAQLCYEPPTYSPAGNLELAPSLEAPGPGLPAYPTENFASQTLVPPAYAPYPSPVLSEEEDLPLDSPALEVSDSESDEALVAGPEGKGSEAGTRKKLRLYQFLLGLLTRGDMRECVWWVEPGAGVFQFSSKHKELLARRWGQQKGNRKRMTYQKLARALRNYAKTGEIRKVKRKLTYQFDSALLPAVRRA
CRX, sequence (O43186 whole entry): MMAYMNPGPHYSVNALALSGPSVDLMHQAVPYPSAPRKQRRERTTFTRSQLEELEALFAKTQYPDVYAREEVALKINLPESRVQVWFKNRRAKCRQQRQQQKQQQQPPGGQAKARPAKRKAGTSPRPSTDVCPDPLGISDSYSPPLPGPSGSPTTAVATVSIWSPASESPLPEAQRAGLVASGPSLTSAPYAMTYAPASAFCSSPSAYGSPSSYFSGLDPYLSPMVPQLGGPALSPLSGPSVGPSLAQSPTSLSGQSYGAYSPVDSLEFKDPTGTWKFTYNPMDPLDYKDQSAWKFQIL
ETV1, sequence (P50549 whole entry): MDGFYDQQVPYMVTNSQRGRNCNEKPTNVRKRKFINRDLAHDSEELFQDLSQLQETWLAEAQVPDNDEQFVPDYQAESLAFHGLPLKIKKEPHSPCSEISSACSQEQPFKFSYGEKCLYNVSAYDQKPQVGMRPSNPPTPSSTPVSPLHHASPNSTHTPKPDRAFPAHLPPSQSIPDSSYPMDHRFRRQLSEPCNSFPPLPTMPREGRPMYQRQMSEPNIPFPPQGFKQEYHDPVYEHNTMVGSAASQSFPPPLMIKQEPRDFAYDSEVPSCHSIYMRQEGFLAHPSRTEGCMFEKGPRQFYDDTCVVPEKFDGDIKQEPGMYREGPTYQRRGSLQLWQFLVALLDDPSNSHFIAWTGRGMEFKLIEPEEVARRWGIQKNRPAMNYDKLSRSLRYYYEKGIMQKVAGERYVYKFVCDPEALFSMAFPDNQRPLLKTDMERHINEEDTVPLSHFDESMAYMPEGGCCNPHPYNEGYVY
HSF1, sequence (Q00613 whole entry): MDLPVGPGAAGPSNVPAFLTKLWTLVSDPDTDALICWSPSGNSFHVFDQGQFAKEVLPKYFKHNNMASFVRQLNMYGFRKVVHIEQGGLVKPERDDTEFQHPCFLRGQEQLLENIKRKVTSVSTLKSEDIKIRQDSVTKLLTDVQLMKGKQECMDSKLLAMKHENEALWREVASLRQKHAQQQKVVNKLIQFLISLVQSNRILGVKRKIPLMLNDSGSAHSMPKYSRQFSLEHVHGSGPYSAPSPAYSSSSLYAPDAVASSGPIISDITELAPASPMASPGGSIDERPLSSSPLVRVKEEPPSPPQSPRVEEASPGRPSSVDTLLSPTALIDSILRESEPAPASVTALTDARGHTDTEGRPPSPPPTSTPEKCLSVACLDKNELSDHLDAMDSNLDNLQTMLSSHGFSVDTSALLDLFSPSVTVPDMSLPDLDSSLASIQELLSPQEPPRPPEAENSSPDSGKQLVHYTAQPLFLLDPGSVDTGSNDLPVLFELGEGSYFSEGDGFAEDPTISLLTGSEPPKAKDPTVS
ETV5, sequence (P41161 whole entry): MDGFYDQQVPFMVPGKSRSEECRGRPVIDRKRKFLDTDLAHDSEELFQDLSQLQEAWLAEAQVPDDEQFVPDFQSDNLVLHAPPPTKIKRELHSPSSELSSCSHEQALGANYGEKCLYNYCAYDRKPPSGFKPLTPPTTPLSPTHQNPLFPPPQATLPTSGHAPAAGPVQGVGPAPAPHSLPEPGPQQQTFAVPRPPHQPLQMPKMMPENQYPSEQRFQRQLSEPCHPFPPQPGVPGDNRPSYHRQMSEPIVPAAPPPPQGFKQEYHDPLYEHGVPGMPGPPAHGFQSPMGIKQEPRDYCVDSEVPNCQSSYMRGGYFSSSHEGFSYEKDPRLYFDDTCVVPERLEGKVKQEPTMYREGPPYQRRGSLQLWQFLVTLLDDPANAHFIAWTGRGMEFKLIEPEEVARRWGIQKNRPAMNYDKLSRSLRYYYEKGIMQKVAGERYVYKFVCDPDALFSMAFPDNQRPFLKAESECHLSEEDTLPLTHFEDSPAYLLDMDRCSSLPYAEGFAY
ELF1, sequence (P32519 whole entry): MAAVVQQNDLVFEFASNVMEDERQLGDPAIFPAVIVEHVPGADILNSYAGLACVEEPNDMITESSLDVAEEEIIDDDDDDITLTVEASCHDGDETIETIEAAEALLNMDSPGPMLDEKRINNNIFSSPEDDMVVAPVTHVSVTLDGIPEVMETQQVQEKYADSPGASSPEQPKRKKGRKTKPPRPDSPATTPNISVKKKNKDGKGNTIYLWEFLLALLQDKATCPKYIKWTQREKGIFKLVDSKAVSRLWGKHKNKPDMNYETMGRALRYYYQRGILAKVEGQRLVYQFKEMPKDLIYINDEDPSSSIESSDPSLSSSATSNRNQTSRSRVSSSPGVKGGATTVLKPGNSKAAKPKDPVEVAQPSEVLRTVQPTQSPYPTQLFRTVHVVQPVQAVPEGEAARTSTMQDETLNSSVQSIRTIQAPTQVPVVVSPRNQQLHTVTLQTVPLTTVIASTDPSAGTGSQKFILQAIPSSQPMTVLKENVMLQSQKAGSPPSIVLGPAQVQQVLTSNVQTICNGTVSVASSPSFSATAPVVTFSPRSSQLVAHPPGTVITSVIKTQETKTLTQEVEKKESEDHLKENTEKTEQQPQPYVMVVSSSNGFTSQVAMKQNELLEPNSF

With AACTGC the binding signal [1] was 1.34 fold enrichment (6-mer frequency, TF over GST control), the binding signal [2] was 1.47 fold enrichment (6-mer frequency, TF over GST control) and the binding signal [3] was 1.32 fold enrichment (6-mer frequency, TF over GST control). The binding signal [4] was 1.32 fold enrichment (6-mer frequency, TF over GST control), the binding signal [5] was 1.42 fold enrichment (6-mer frequency, TF over GST control) and the binding signal [6] was 1.33 fold enrichment (6-mer frequency, TF over GST control). The binding signal [7] was 1.45 fold enrichment (6-mer frequency, TF over GST control), the binding signal [8] was 1.41 fold enrichment (6-mer frequency, TF over GST control) and the binding signal [9] was 1.25 fold enrichment (6-mer frequency, TF over GST control). The binding signal [10] was 1.42 fold enrichment (6-mer frequency, TF over GST control), the binding signal [11] was 1.38 fold enrichment (6-mer frequency, TF over GST control) and the binding signal [12] was 1.07 fold enrichment (6-mer frequency, TF over GST control). For the same sequence, the binding signal [13] was 1.49 fold enrichment (6-mer frequency, TF over GST control), the binding signal [14] was 1.31 fold enrichment (6-mer frequency, TF over GST control) and the binding signal [15] was 1.33 fold enrichment (6-mer frequency, TF over GST control). For the same sequence, the binding signal [16] was 1.19 fold enrichment (6-mer frequency, TF over GST control), the binding signal [17] was 1.32 fold enrichment (6-mer frequency, TF over GST control) and the binding signal [18] was 1.05 fold enrichment (6-mer frequency, TF over GST control). For the same sequence, the binding signal [19] was 1.36 fold enrichment (6-mer frequency, TF over GST control).
